According to PubChem BioAssay (Tox21):
Inconclusive results are not listed. Unmarked numbers belong to inactive results. The source made the active and inactive calls. The call rests on the fitted dose curve.

Assay: p53 small molecule agonists, cell-based qHTS assay with human liver microsomes: qHTS cell viability counter screen (AID 1963579); further: nearly all actives have a fitted effect of over 45% in size
Settings: p53RE-bla HCT-116 viability, ATP luminescence, 16 h, HLM; series mostly up to 66 µM; activity change, negative = cytotoxicity: at the top concentration
Source text: National Center for Advancing Translational Sciences [NCATS]
Division of Preclinical Innovation [DPI]
U.S. Environmental Protection Agency [EPA]
National Institutes of Environmental Health Sciences [NIEHS]
National Toxicology Program [NTP]
U.S. Food and Drug Administration [FDA]
p53, a tumor suppressor protein, is activated following cellular insult, including DNA damage and other cellular stresses. The activation of p53 regulates cell fate by inducing DNA repair, cell cycle arrest, apoptosis, or cellular senescence. The activation of p53, therefore, is a good indicator of DNA damage and other cellular stresses. […] The activation of the reporter gene under culture conditions can be detected by fluorescence intensity. This cell line was used to screen the Tox21 10K compound library in the condition of presence of human liver microsomes and to identify agonists that activate the p53 signaling pathway after in vitro metabolic activation (Ooka et al., Archive of Toxicology 96:1975-1987, 2022).
Tox21 Assay Protocol Summary:
The p53RE-bla cells were dispensed at 4,000cells/3ul/well in 1536-well black-clear bottom plates. After the assay plates were incubated at 37 C, 5% CO2 incubator for 5 hours, 23 nL of compounds dissolved in DMSO, positive controls or DMSO only was transferred to the assay plate. Following compound addition, 3 uL of human liver microsomes (XenoTech, Kansas City, KS) at final concentration of 0.5 mg/mL and 1uL of B-Nicotinamide adenine dinucleotide 2'-phosphate (NADPH) at final concentration of 0.5 mg/mL were transferred to the assay plate. The plates were incubated at 37 C for 16 hours. 1 uL of LiveBLAzer detection mixture was added to each well and the plates were incubated at room temperature in the dark for 2 h. Fluorescence intensity at 460 and 530 nm emission and 405 nm excitation were measured by an Envision plate reader. For cell viability readout that measures cytotoxicity, 4 ul/well of CellTiter-Glo reagent was added into the assay plates using a Flying Reagent Dispenser. After 30 min incubation at room temperature, the luminescence intensity in the plates was measured using a ViewLux plate reader.
On the % scale 0 is the no-effect control and ±100 the full control effect; potency means the concentration at half of the fitted maximal effect.

Point of comparison: CN1C(=O)OC(C)(C)C1=O, “activity change, negative = cytotoxicity” value 0.738%. Against it:
- CC(C)CCCC(=O)O — higher, 3.89%
- FC(F)OC(Cl)C(F)(F)F (stereo not given) — lower, -4.03%
- CCCCCCCC/C=C\CCCCCCCC(=O)OC[C@@H](O)[C@H]1OC[C@H](O)[C@H]1O — higher, 4.26%
- CCCCCc1ccc(N)cc1 — higher, 2.81%
- CC(=O)Nc1ccc(C)cc1C — lower, -6.26%
- CC[N+](CC)(CC)Cc1ccccc1 — lower, -7.86%
- CCCCCCCCCCCC(=O)Cl — higher, 2.29%
- CC[C@@H](N)CO — lower, -0.595%
- COc1ccc(-c2coc3cc(O)ccc3c2=O)cc1 — lower, -0.0906%
- O=C(O)c1ccc(Cl)cc1Cl — higher, 4.34%
- O=C(OCCCCCOC(=O)c1ccccc1)c1ccccc1 — lower, 0.121%
- NC(=O)N(O)[C@@H]1C=C[C@H](Oc2cccc(Oc3ccc(F)cc3)c2)C1 — higher, 1.16%
- O=C(O)c1ccccc1Cl — higher, 7.87%
- Cc1occc(=O)c1OC(=O)C(C)C — lower, -4.52%
- Oc1ccc2c(c1)OCO2 — higher, 2.52%
- CC(C)(O)c1ccccc1 — lower, -6.04%
- CCOC(=O)C1=NOC(c2ccccc2)(c2ccccc2)C1 — lower, -9.91%
- OCCN(CCO)CCN(CCO)CCO — higher, 8.11%
- O=C(/C=C/c1ccc(O)c(O)c1)O[C@@H]1C[C@](O)(C(=O)O)C[C@@H](O)[C@H]1O — lower, -2.8%
- Clc1cc(Cl)nc(Cl)n1 — lower, -9.16%
- SC1CCCCC1 — lower, -4.78%
- O=c1cc(-c2ccccc2)oc2ccc3ccccc3c12 — lower, -21.9%
- OC[C@@H](O)C(O)[C@@H](O)CO (stereo not given in full) — higher, 4.63%
- CCOC(=O)C(C)O (stereo not given) — higher, 1.84%

In the case of CCCCCCCCCOC(=O)c1ccc(O)cc1, the Potency is reported as 18 µM (active).
For OCC(F)(F)F, the Potency was 38.3 µM (active).

Point of comparison: Nc1nc2c(ncn2COCCO)c(=O)[nH]1, “activity change, negative = cytotoxicity” value -4.27% [at 30.3 µM]. Against it:
- Cc1cc(-n2nc3ccc(Cl)cc3n2)c(O)c(C(C)(C)C)c1 — higher, 0.517% [at 30.3 µM]
- COc1cc(OC)cc(OC)c1 — higher, -0.437% [at 30.3 µM]
- CN(C)CCN1C(=O)c2ccccc2N(C)c2ccccc21 — higher, 21.4% [at 30.3 µM]
- O=C(NC(Cc1cc(=O)[nH]c2ccccc12)C(=O)O)c1ccc(Cl)cc1 (stereo not given) — higher, 1.84% [at 30.3 µM]
- CC1=C(C(=O)OC(C)C)C(c2cccc([N+](=O)[O-])c2)C(C(=O)OC2CN(C(c3ccccc3)c3ccccc3)C2)=C(N)N1 (stereo not given) — lower, -4.88% [at 30.3 µM]
- NC(=O)c1cn(Cc2c(F)cccc2F)nn1 — higher, -0.158% [at 30.3 µM]
- Nc1nc(N)c(-c2ccccc2)s1 — higher, 8.61% [at 30.3 µM]
- CC(C)CCCC(C)NCCC(C)C (stereo not given) — lower, -7.37% [at 30.3 µM]
- CC(C)=CCC/C(C)=C/CC/C(C)=C/C(=O)OCC(=O)[C@@]1(O)CC[C@H]2[C@@H]3CCC4=CC(=O)C=C[C@]4(C)[C@H]3[C@@H](O)C[C@@]21C — higher, 6.33% [at 30.3 µM]
- CCCN(CCC)CCc1cccc2c1CC(=O)N2 — higher, 28.2% [at 30.3 µM]
- Cn1c(=O)c2c(ncn2CC(=O)O)n(C)c1=O — lower, -6.67% [at 30.3 µM]

CN1CCN(c2c(F)cc3c(=O)c(C(=O)O)cn4c3c2OCN4C)CC1 gave an activity change, negative = cytotoxicity of -4.82% [at 13.5 µM].
